# Inconclusive results are not listed. Entries that show only a call come without a potency. A number with no mark means an inactive call. Activity calls are given as the source filed them. Calls follow the shape of the dose curve; as a rule, active = well fitted curve in the direction sought with a large enough effect in the repeat runs; inconclusive = weak or mixed curves; inactive = no such curve, though single readings can be large; an effect the other way counts as inactive or inconclusive.
# How the values were obtained:
# [1] = target: Voltage-gated inwardly rectifying potassium channel KCNH2 (Homo sapiens) (UniProt Q12809); test: Human Ether-a-go-go-Related Gene (hERG) channel small molecule antagonists: fluorescence cell-based qHTS assay (AID 1671200);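 also: hERG-expressing U2OS cells given a thallium stimulus after FluxOR II dye loading; series mostly up to about 77 µM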
# Method in brief: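 Read-out: thallium influx as a surrogate for potassium, tracked as fluorescence (480 nm ex/540 nm em) every second for 2 min after Stimulus Buffer addition in dye-loaded hERG-U2OS cells.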
# [2] = target: Cytochrome P450 3A4 (Homo sapiens) (UniProt P08684); test: Cytochrome P450 Family 3 Subfamily A Member 4 (CYP3A4) small molecule antagonists: luciferase reporter qHTS assay (AID 1671201); also: potency is read from the fitted curve at half-maximal effect; as to activity change, negative = inhibition: series mostly up to about 120 µM
# Method in brief: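 Luminescent readout (RLU) proportional to CYP3A4 activity, from luciferin generated off a proluciferin substrate. Enzyme–substrate mix plus compound 10 min at room temp, NADPH regeneration 1 h, detection reagent 20 min.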
# Also: nearly all actives have a fitted effect of over 50% in size.
# Chain of Voltage-gated inwardly rectifying potassium channel KCNH2 (Homo sapiens) (Q12809 whole entry, looked up): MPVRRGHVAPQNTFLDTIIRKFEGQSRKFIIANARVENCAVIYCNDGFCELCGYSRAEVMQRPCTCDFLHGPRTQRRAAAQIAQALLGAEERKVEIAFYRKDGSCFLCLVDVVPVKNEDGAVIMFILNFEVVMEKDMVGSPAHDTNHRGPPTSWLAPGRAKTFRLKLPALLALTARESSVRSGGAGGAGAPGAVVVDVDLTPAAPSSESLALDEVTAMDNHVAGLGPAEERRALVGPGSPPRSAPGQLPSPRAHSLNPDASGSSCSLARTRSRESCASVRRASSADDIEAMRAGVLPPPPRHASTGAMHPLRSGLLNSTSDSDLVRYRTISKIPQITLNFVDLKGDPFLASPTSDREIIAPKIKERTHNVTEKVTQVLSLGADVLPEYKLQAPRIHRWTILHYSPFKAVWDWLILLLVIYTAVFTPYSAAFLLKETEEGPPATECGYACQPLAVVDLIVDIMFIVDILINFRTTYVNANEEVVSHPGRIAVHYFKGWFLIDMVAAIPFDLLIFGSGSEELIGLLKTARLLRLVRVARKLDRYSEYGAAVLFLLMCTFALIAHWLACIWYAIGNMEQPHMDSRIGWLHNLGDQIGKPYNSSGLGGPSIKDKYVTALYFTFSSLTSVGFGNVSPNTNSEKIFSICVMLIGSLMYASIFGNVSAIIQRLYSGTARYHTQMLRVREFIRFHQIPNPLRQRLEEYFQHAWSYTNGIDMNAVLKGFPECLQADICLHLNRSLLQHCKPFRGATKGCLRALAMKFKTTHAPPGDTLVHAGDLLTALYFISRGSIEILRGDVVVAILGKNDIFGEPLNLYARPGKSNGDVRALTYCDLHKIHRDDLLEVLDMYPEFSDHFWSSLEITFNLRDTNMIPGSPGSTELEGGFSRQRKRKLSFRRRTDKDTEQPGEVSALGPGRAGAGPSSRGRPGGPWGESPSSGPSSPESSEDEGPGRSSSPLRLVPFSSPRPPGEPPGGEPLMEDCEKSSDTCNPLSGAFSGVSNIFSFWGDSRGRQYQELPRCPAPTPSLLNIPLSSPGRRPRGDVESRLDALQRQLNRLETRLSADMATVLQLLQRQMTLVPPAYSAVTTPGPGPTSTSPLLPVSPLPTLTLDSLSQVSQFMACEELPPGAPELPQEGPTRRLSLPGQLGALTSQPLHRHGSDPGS
# Chain of Cytochrome P450 3A4 (Homo sapiens) (P08684 whole entry, looked up): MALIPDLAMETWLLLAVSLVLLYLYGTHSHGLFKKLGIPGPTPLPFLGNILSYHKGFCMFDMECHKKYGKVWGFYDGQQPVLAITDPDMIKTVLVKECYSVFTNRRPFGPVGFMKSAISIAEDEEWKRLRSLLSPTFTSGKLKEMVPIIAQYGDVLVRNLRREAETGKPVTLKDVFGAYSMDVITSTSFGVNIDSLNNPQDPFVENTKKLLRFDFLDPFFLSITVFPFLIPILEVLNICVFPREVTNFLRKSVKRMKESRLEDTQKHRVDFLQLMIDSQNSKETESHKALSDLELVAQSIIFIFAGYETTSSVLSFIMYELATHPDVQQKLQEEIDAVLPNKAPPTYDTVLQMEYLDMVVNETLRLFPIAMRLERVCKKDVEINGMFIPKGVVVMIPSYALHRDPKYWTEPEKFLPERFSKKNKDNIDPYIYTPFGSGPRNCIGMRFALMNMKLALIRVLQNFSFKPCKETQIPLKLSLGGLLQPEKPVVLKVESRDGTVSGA
compound,measurement,setting,value
CC1=C(C/C=C(\C)CCC[C@H](C)CCC[C@H](C)CCCC(C)C)C(=O)c2ccccc2C1=O,Potency,[1],inactive
same,Potency,[2],inactive
CN(C)CCCCCCN(C)C,Potency,[1],inactive
CCCCCCC1CCC(=O)O1 (centres undefined),Potency,[1],inactive
same,Potency,[2],inactive
CC12CCC(C(=O)C1=O)C2(C)C (centres undefined),Potency,[1],inactive
same,Potency,[2],inactive
C[N+](C)(C)CCCCCCCCCC[N+](C)(C)C,Potency,[1],inactive
same,Potency,[2],inactive
CCOC(=O)C1=NOC(c2ccccc2)(c2ccccc2)C1,Potency,[2],inactive
CCCCOCCOC(=O)CCCCCCCCC(=O)OCCOCCCC,Potency,[1],inactive
same,Potency,[2],inactive
C=CC(C)(CCC=C(C)C)OC(=O)CC (centres undefined),Potency,[1],inactive
same,Potency,[2],28.3 µM (active)
C=CN1CCCCCC1=O,Potency,[1],inactive
same,Potency,[2],inactive
Cc1ccc(C(=O)Nc2ccc(S(=O)(=O)O)c3cc(S(=O)(=O)O)cc(S(=O)(=O)O)c23)cc1NC(=O)c1cccc(NC(=O)Nc2cccc(C(=O)Nc3cc(C(=O)Nc4ccc(S(=O)(=O)O)c5cc(S(=O)(=O)O)cc(S(=O)(=O)O)c45)ccc3C)c2)c1,Potency,[1],inactive
same,Potency,[2],inactive
Cc1cc(C)c(N=Nc2c(O)c(S(=O)(=O)O)cc3cc(S(=O)(=O)O)ccc23)cc1C,"activity change, negative = inhibition",[1],-0.475% [at 6.97 µM]
same,"activity change, negative = inhibition",[2],1.68% [at 10.5 µM]
Clc1cc(Cl)c(Cl)nc1Cl,Potency,[1],inactive
same,Potency,[2],inactive
CC(C)=CCC/C(C)=C/C#N,Potency,[1],inactive
same,Potency,[2],inactive
CCOCC(C)O (centres undefined),Potency,[1],inactive
same,Potency,[2],inactive
CC(C)(C)C(=O)c1ccccc1,Potency,[1],inactive
same,Potency,[2],inactive
NC(=O)Cc1cccc2ccccc12,Potency,[1],inactive
same,Potency,[2],inactive
CN(C)CCCN(C)CCCN(C)C,Potency,[1],inactive
same,Potency,[2],inactive
O=C(CO)[C@@H](O)[C@H](O)[C@H](O)CO,Potency,[1],inactive
same,Potency,[2],inactive
CCCn1cc[n+](C)c1C,Potency,[1],inactive
same,Potency,[2],inactive
CO[Si](C)(OC)c1ccccc1,Potency,[1],inactive
same,Potency,[2],25.2 µM (active)
CCCCCCC#CC(=O)OC,Potency,[1],inactive
O=C(c1ccccc1)C1(O)CCCCC1,Potency,[1],inactive
same,Potency,[2],inactive
Cc1nc2ccc(CN(C)c3ccc(C(=O)N[C@@H](CCC(=O)O)C(=O)O)s3)cc2c(=O)[nH]1,Potency,[1],inactive
same,Potency,[2],inactive
CCOC(=O)C(=O)CCCCCCl,Potency,[1],inactive
same,Potency,[2],inactive
CC(=O)NC(=O)c1ccccc1O,Potency,[1],inactive
same,Potency,[2],inactive
CC/C=C\CCOC(C)OCC (centres undefined),Potency,[1],inactive
same,Potency,[2],inactive
CCCO[Si](OCCC)(OCCC)OCCC,Potency,[1],inactive
same,Potency,[2],inactive
C[N+]12CCC(CC1)C(OC(=O)C(O)(c1ccccc1)c1ccccc1)C2 (centres undefined),Potency,[1],inactive
same,Potency,[2],inactive
CCCCN(CCC(=O)OCC)C(C)=O,Potency,[1],inactive
same,Potency,[2],inactive
CCCCCCCCCCCCSC,Potency,[1],inactive
same,Potency,[2],inactive
CC(C)C[C@@H](N)C(=O)O,"activity change, negative = inhibition",[1],1.04% [at 15.8 µM]
CCN[C@@H]1C[C@H](N)[C@@H](OC2OC(CN)=CCC2N)[C@H](O)[C@H]1O[C@H]1OC[C@](C)(O)[C@H](NC)[C@H]1O (some centres undefined),"activity change, negative = inhibition",[1],-0.868% [at 0.29 µM]

# Source: PubChem BioAssay (Tox21)
